Data reported in PubChem BioAssay (NCATS).

Experiment: qHTS profiling for inhibitors of Plasmodium falciparum (DD2) proliferation (AID 743323)
Conditions: lower = more inhibition; at 28.7 µM (top of the series) unless noted
Method in brief: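 SYBR Green fluorescence (ex 485, em 535 nm) of lysed cultures gives parasite DNA content; wells normalized to artemisinin (0.29 uM) and DMSO controls. Infected red cells: 0.3% parasitemia, 2.5% hematocrit, 72 h, 37 C.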

Row | Compound | activity, percent of control
1 | CO[C@H]1O[C@@H]2O[C@@]3(C)CC[C@H]4[C@H](C)CC[C@@H]([C@H]1C)[C@@]24OO3 | -0.375% [at 57.5 µM]
2 | CCN(CC)C(=S)S | 82.5%
3 | Cc1c(N)nc([C@H](CC(N)=O)NC[C@H](N)C(N)=O)nc1C(=O)N[C@H](C(=O)N[C@H](C)[C@@H](O)[C@H](C)C(=O)N[C@H](C(=O)NCCc1nc(-c2nc(C(=O)NCCCCN=C(N)N)cs2)cs1)[C@@H](C)O)[C@@H](O[C@@H]1O[C@@H](CO)[C@@H](O)[C@H](O)[C@@H]1O[C@H]1O[C@H](CO)[C@@H](O)[C@H](OC(N)=O)[C@@H]1O)c1cnc[nH]1 | 82.1%
4 | C#C[C@]1(O)CC[C@@H]2[C@H]3CCC4=CC(=O)CC[C@H]4[C@H]3C(=C)C[C@@]21CC | 51.3%
5 | CCN(CC)CCOCCOC(=O)C(CC)(CC)c1ccccc1 | 50.9%
6 | C[C@H]1[C@@H](OC(=O)CCC(=O)O)O[C@@H]2OC3(C)CC[C@H]4[C@H](C)CC[C@@H]1[C@@]24OO3 | -0.204%
7 | C=Cc1c(C)c2cc3nc(cc4[nH]c(cc5nc(cc1[nH]2)C(C)=C5CCC(=O)OC)c(CCC(=O)O)c4C)[C@@]1(C)C3=CC=C(C(=O)OC)[C@H]1C(=O)OC | 0.912% [at 9.63 µM]

Experiment: qHTS profiling for inhibitors of Plasmodium falciparum (HB3) proliferation (AID 743324);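 note: 100% = DMSO vehicle wells and 0% = artemisinin-treated control wells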
Conditions: Plasmodium falciparum HB3 blood-stage proliferation; at 28.7 µM (top of the series) unless noted
Method in brief: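 P. falciparum HB3 grown in erythrocytes (0.3% parasitemia, 2.5% hematocrit final) with compound for 72 h at 37 C, 5% CO2. Parasite DNA detected by SYBR Green after saponin/triton lysis overnight; normalized to 0.29 uM artemisinin and DMSO.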

Row | Compound | remaining proliferation (% of control), lower = more inhibition
8 | CO[C@H]1O[C@@H]2O[C@@]3(C)CC[C@H]4[C@H](C)CC[C@@H]([C@H]1C)[C@@]24OO3 | 0.0422% [at 57.5 µM]
9 | CCN(CC)C(=S)S | 84.6%
10 | Cc1c(N)nc([C@H](CC(N)=O)NC[C@H](N)C(N)=O)nc1C(=O)N[C@H](C(=O)N[C@H](C)[C@@H](O)[C@H](C)C(=O)N[C@H](C(=O)NCCc1nc(-c2nc(C(=O)NCCCCN=C(N)N)cs2)cs1)[C@@H](C)O)[C@@H](O[C@@H]1O[C@@H](CO)[C@@H](O)[C@H](O)[C@@H]1O[C@H]1O[C@H](CO)[C@@H](O)[C@H](OC(N)=O)[C@@H]1O)c1cnc[nH]1 | 67.1%
11 | C#C[C@]1(O)CC[C@@H]2[C@H]3CCC4=CC(=O)CC[C@H]4[C@H]3C(=C)C[C@@]21CC | 25.2%
12 | CCN(CC)CCOCCOC(=O)C(CC)(CC)c1ccccc1 | 65.7%
13 | C[C@H]1[C@@H](OC(=O)CCC(=O)O)O[C@@H]2OC3(C)CC[C@H]4[C@H](C)CC[C@@H]1[C@@]24OO3 | -0.191%
14 | C=Cc1c(C)c2cc3nc(cc4[nH]c(cc5nc(cc1[nH]2)C(C)=C5CCC(=O)OC)c(CCC(=O)O)c4C)[C@@]1(C)C3=CC=C(C(=O)OC)[C@H]1C(=O)OC | 0.279% [at 9.63 µM]

Experiment: qHTS profiling of the MIPE4 collection as inhibitors of Plasmodium falciparum (3D7) proliferation (AID 743344);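 note: scaled between DMSO vehicle wells and 0.29 µM artemisinin as full inhibition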
Conditions: P. falciparum 3D7 in erythrocytes, SYBR Green DNA fluorescence, 72 h; at 28.5 µM (top of the series)
Method in brief: (§1)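 Erythrocytes infected with P. falciparum (0.3% parasitemia, 2.5% hematocrit) incubated with compounds 72 h at 37 C, 5% CO2. Lysis with saponin/Triton buffer containing SYBR Green I, overnight at room temperature in the dark; DNA fluorescence (485/535 nm) normalised to 0.29 uM artemisinin and DMSO.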

Row | Compound | parasite growth, % of DMSO control [%]
15 | O=C(O)[C@H]1C(=CCO)O[C@H]2CC(=O)N12 | 93.2
16 | C#C[C@]1(O)CC[C@@H]2[C@H]3CCC4=CC(=O)CC[C@H]4[C@H]3C(=C)C[C@@]21CC | 22.9
17 | CC[C@H]1OC(=O)[C@H](C)[C@@H](O[C@H]2C[C@@](C)(OC)[C@@H](O)[C@H](C)O2)C(C)[C@@H](O[C@@H]2O[C@H](C)C[C@H](N(C)C)[C@@H]2O)[C@](C)(OC)C[C@@H](C)C(=O)[C@H](C)[C@@H](O)[C@]1(C)O (stereo not given in full) | 19.7
18 | CC(=O)[C@H]1CC[C@H]2[C@@H]3C=CC4=CC(=O)CC[C@@]4(C)[C@H]3CC[C@]12C | 84.6

Experiment: qHTS profiling of the MIPE4 collection as inhibitors of Plasmodium falciparum (DD2) proliferation (AID 743345)
Conditions: P. falciparum Dd2 in erythrocytes, SYBR Green DNA, 72 h; at 28.5 µM (top of the series)
Method in brief: as §1

Row | Compound | parasite growth remaining, % of DMSO control (lower = more inhibition) [%]
19 | O=C(O)[C@H]1C(=CCO)O[C@H]2CC(=O)N12 | 103
20 | C#C[C@]1(O)CC[C@@H]2[C@H]3CCC4=CC(=O)CC[C@H]4[C@H]3C(=C)C[C@@]21CC | 82.2
21 | CC[C@H]1OC(=O)[C@H](C)[C@@H](O[C@H]2C[C@@](C)(OC)[C@@H](O)[C@H](C)O2)C(C)[C@@H](O[C@@H]2O[C@H](C)C[C@H](N(C)C)[C@@H]2O)[C@](C)(OC)C[C@@H](C)C(=O)[C@H](C)[C@@H](O)[C@]1(C)O (stereo not given in full) | 35.4
22 | CC(=O)[C@H]1CC[C@H]2[C@@H]3C=CC4=CC(=O)CC[C@@]4(C)[C@H]3CC[C@]12C | 96.9

Experiment: qHTS profiling of the MIPE4 collection as inhibitors of Plasmodium falciparum (DD2) proliferation (Rep 2) (AID 743346)
Conditions: P. falciparum Dd2 in erythrocytes, SYBR Green DNA, 72 h; at 28.5 µM (top of the series)
Method in brief: as §1

Row | Compound | parasite growth, % of control (lower = inhibition) [%]
23 | O=C(O)[C@H]1C(=CCO)O[C@H]2CC(=O)N12 | 115
24 | C#C[C@]1(O)CC[C@@H]2[C@H]3CCC4=CC(=O)CC[C@H]4[C@H]3C(=C)C[C@@]21CC | 66.9
25 | CC[C@H]1OC(=O)[C@H](C)[C@@H](O[C@H]2C[C@@](C)(OC)[C@@H](O)[C@H](C)O2)C(C)[C@@H](O[C@@H]2O[C@H](C)C[C@H](N(C)C)[C@@H]2O)[C@](C)(OC)C[C@@H](C)C(=O)[C@H](C)[C@@H](O)[C@]1(C)O (stereo not given in full) | 38.9
26 | CC(=O)[C@H]1CC[C@H]2[C@@H]3C=CC4=CC(=O)CC[C@@]4(C)[C@H]3CC[C@]12C | 165

Experiment: qHTS profiling of the MIPE4 collection as inhibitors of Plasmodium falciparum (HB3) proliferation (AID 743347);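 note: plate controls were DMSO vehicle wells for no effect and artemisinin wells for full effect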
Conditions: P. falciparum HB3 in erythrocytes, SYBR Green DNA, 72 h; at 28.5 µM (top of the series)
Method in brief: as §1

Row | Compound | growth, % of control [%]
27 | O=C(O)[C@H]1C(=CCO)O[C@H]2CC(=O)N12 | 93.1
28 | C#C[C@]1(O)CC[C@@H]2[C@H]3CCC4=CC(=O)CC[C@H]4[C@H]3C(=C)C[C@@]21CC | 44.4
29 | CC[C@H]1OC(=O)[C@H](C)[C@@H](O[C@H]2C[C@@](C)(OC)[C@@H](O)[C@H](C)O2)C(C)[C@@H](O[C@@H]2O[C@H](C)C[C@H](N(C)C)[C@@H]2O)[C@](C)(OC)C[C@@H](C)C(=O)[C@H](C)[C@@H](O)[C@]1(C)O (stereo not given in full) | 37.4
30 | CC(=O)[C@H]1CC[C@H]2[C@@H]3C=CC4=CC(=O)CC[C@@]4(C)[C@H]3CC[C@]12C | 95.1
